“And” between values parts separate entries of the source, which are not always exact repeats. Equal values may be shown once. Among all 5,500 compounds or so, about 2,000 (36%) were called active. Not shown: some 18% with an inconclusive outcome. Rule as the data show it: active = normalized growth mostly below about 0.91 (no sharp cut-off); inconclusive = no clear call, values can overlap the other calls; inactive = mostly above about 0.92. The list shows a part of the results.
Assay: chemical genetic growth profiling, strain panel (AID 1159580);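 also: tested at 20 µM; growth read once vehicle control cultures reached saturation at 30 °C; 1 = growth at the plate median or of vehicle wells; lower values mean less growth of the strain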
Conditions: S. cerevisiae deletion strains, growth OD

Measured: normalized growth

O=P1(N(CCCl)CCCl)NCCCO1 (stereo not given)
active: locus YKL085W, strain MDH1 (second series), active compounds read low 1.08 [resistant] | locus YKL085W, strain MDH1, active compounds read low 1.08 [resistant]
inactive: locus YAL013W, strain DEP1, active compounds read low 0.998 and 0.974 | locus YAL021C, strain ccr4, active compounds read low 0.995 | locus YAL026C, strain drs2, active compounds read low 0.981 | locus YAL030W, strain snc1, active compounds read low 1.01 | locus YAL040C, strain CLN3, active compounds read low 0.973 | locus YBL061C, strain skt5, active compounds read low 1.01 | locus YBR009C, strain hhf1, active compounds read low 1.01 | locus YBR021W, strain FUR4, active compounds read low 1.02 | locus YBR023C, strain chs3, active compounds read low 1.02 | locus YBR171W, strain sec66, active compounds read low 1 | locus YBR229C, strain ROT2, active compounds read low 1 | locus YBR231C, strain swc5, active compounds read low 0.995 | locus YBR279W, strain paf1, active compounds read low 1 | locus YCL011C, strain gbp2, active compounds read low 1.01 | locus YCL016C, strain dcc1, active compounds read low 1.04 | locus YCL029C, strain bik1, active compounds read low 1.03 | locus YCL061C, strain MRC1 (second series), active compounds read low 1 | locus YCL061C, strain MRC1, active compounds read low 1 | locus YCL069W, strain vba3, active compounds read low 0.995 | locus YCR088W, strain abp1, active compounds read low 1 | locus YDL005C, strain med2, active compounds read low 0.99 | locus YDL035C, strain GPR1, active compounds read low 1.02 | locus YDL040C, strain nat1, active compounds read low 0.998 | locus YDL074C, strain BRE1, active compounds read low 1.03 | locus YDL101C, strain DUN1, active compounds read low 1.01 | locus YDL185W, strain tfp1, active compounds read low 1.01 | locus YDL192W, strain arf1, active compounds read low 1.03 | locus YDR001C, strain nth1, active compounds read low 0.992 | locus YDR069C, strain doa4, active compounds read low 1 | locus YDR101C, strain arx1, active compounds read low 1.02 | locus YDR137W, strain rgp1, active compounds read low 1.01 | locus YDR150W, strain NUM1, active compounds read low 0.996 | locus YDR159W, strain sac3, active compounds read low 0.99 | locus YDR162C, strain NBP2, active compounds read low 1.01 | locus YDR195W, strain ref2 0.977 | locus YDR297W, strain sur2, active compounds read low 1.03 | locus YDR318W, strain mcm21, active compounds read low 1.03 | locus YDR334W, strain swr1, active compounds read low 0.994 | locus YDR335W, strain msn5, active compounds read low 1.01 | locus YDR363W, strain ESC2, active compounds read low 0.962 | locus YDR388W, active compounds read low 1.02 | locus YDR392W, strain spt3, active compounds read low 0.941 | locus YDR502C, strain sam2, active compounds read low 1.06 | locus YEL003W, strain gim4, active compounds read low 0.991 | locus YEL037C, strain rad23, active compounds read low 0.984 | locus YEL061C, strain CIN8 (second series), active compounds read low 0.98 | locus YEL061C, strain CIN8, active compounds read low 1 | locus YER002W, strain NOP16, active compounds read low 1.01 | locus YER015W, strain faa2, active compounds read low 1.02 | locus YER016W, strain bim1, active compounds read low 0.997 | locus YER110C, active compounds read low 1.05 | locus YER111C, strain swi4, active compounds read low 0.995 | locus YER155C, strain BEM2 (second series), active compounds read low 0.936 | locus YER155C, strain BEM2, active compounds read low 0.996 | locus YER167W, strain BCK2, active compounds read low 1 | locus YFR010W, strain ubp6, active compounds read low 0.971 | locus YGL078C, strain dbp3, active compounds read low 1.03 | locus YGL086W, strain mad1, active compounds read low 1.03 | locus YGL167C, strain pmr1, active compounds read low 1.01 | locus YGL173C, strain kem1, active compounds read low 1.01 | locus YGL227W, strain vid30, active compounds read low 0.992 | locus YGL240W, strain doc1, active compounds read low 0.983 | locus YGL248W, strain PDE1, active compounds read low 1.01 | locus YGL253W, strain hxk2, active compounds read low 0.987 | locus YGR078C, strain PAC10, active compounds read low 0.988 | locus YGR135W, strain pre9, active compounds read low 1.04 | locus YGR229C, strain SMI1, active compounds read low 1 | locus YGR252W, strain gcn5, active compounds read low 1.07 | locus YHR013C, strain ard1, active compounds read low 1.03 | locus YHR027C, strain rpn1, active compounds read low 1.01 | locus YHR030C, strain SLT2, active compounds read low 1.01 and 0.994 | locus YHR079C, strain IRE1 (second series), active compounds read low 1.03 | locus YHR079C, strain IRE1, active compounds read low 0.991 | locus YHR094C, strain hxt1, active compounds read low 1.03 | locus YHR129C, strain ARP1, active compounds read low 1 | locus YHR142W, strain chs7, active compounds read low 1.02 | locus YHR200W, strain rpn10, active compounds read low 1.02 | locus YIL066C, strain RNR3, active compounds read low 1.02 | locus YIL073C, strain SPO22, active compounds read low 1.01 | locus YIL125W, strain kgd1, active compounds read low 1.02 | locus YIR030C, strain dcg1, active compounds read low 1.03 | locus YJL092W, strain hpr5, active compounds read low 1.01 | locus YJL095W, strain BCK1 (second series), active compounds read low 1.01 | locus YJL095W, strain BCK1, active compounds read low 1.03 and 0.99 | locus YJL115W, strain asf1, active compounds read low 0.994 | locus YJL129C, strain trk1, active compounds read low 1.02 | locus YJL134W, strain LCB3, active compounds read low 1.01 | locus YJL154C, strain vps35, active compounds read low 0.988 | locus YJL164C, strain tpk1, active compounds read low 1.01 | locus YJL166W, strain qcr8, active compounds read low 1.03 | locus YJL168C, strain set2, active compounds read low 1.02 | locus YJL187C, strain SWE1 (second series), active compounds read low 1.01 | locus YJL187C, strain SWE1, active compounds read low 1.02 | locus YJR043C, strain POL32, active compounds read low 1.01 | locus YJR066W, strain TOR1, active compounds read low 1 | locus YJR075W, strain HOC1, active compounds read low 1 | locus YKL009W, strain mrt4, active compounds read low 0.957 | locus YKL068W, active compounds read low 1 | locus YKL160W, strain elf1, active compounds read low 1.03 | locus YKR001C, strain vps1, active compounds read low 1.03 | locus YKR026C, strain gcn3, active compounds read low 0.993 | locus YKR091W, strain srl3, active compounds read low 1.01 | locus YLL001W, strain dnm1, active compounds read low 1.04 | locus YLL026W, active compounds read low 1.01 | locus YLL041C, strain sdh2, active compounds read low 0.991 | locus YLR027C, strain aat2, active compounds read low 0.992 | locus YLR039C, strain RIC1, active compounds read low 1.02 | locus YLR058C, strain SHM2, active compounds read low 1.01 | locus YLR102C, strain apc9, active compounds read low 1.02 | locus YLR113W, strain HOG1, active compounds read low 0.994 | locus YLR221C, strain rsa3, active compounds read low 1.07 | locus YLR258W, strain gsy2, active compounds read low 1.01 | locus YLR262C, strain YPT6 (second series), active compounds read low 1.01 | locus YLR262C, strain YPT6, active compounds read low 1.01 | locus YLR268W, strain sec22, active compounds read low 1.03 | locus YLR320W, strain mms22, active compounds read low 1.05 | locus YLR330W, strain CHS5, active compounds read low 1.01 | locus YLR342W, strain FKS1 (second series), active compounds read low 1.02 | locus YLR342W, strain FKS1, active compounds read low 1 | locus YLR357W, strain rsc2, active compounds read low 0.984 | locus YLR370C, strain arc18, active compounds read low 1.02 | locus YLR371W, strain rom2, active compounds read low 1.02 | locus YLR384C, strain iki3, active compounds read low 1 | locus YLR418C, strain cdc73, active compounds read low 1.1 | locus YML016C, strain PPZ1, active compounds read low 1 | locus YML032C, strain rad52, active compounds read low 1.03 | locus YML120C, strain ndi1, active compounds read low 1.04 | locus YML124C, strain tub3, active compounds read low 1.04 | locus YMR058W, strain fet3, active compounds read low 0.99 | locus YMR078C, strain ctf18, active compounds read low 1.03 | locus YMR125W, strain sto1, active compounds read low 0.981 | locus YMR129W, active compounds read low 0.991 | locus YMR205C, strain PFK2, active compounds read low 1.03 | locus YMR223W, strain ubp8, active compounds read low 1.05 | locus YMR231W, strain pep5, active compounds read low 0.997 | locus YMR263W, strain SAP30, active compounds read low 1.01 and 1 | locus YMR307W, strain GAS1, active compounds read low 1.03 and 0.994 | locus YNL067W, strain RPL9B, active compounds read low 1.01 | locus YNL071W, strain lat1, active compounds read low 0.991 | locus YNL128W, strain TEP1, active compounds read low 1.02 and 0.983 | locus YNL175C, strain NOP13, active compounds read low 0.989 | locus YNL183C, strain NPR1, active compounds read low 0.946 | locus YNL197C, strain WHI3, active compounds read low 0.976 | locus YNL209W, strain ssb2, active compounds read low 1.01 | locus YNL224C, strain SQS1, active compounds read low 0.995 | locus YNL233W, strain BNI4, active compounds read low 1.02 | locus YNL248C, strain rpa49, active compounds read low 0.914 | locus YNL250W, strain rad50, active compounds read low 1.03 | locus YNL271C, strain bni1, active compounds read low 1.02 | locus YNL298W, strain CLA4, active compounds read low 1.04 | locus YNL307C, strain MCK1, active compounds read low 1.02 | locus YNL322C, strain KRE1 (second series), active compounds read low 1.01 | locus YNL322C, strain KRE1, active compounds read low 0.996 | locus YNR049C, strain mso1, active compounds read low 0.993 | locus YNR052C, strain pop2, active compounds read low 1.02 | locus YOL147C, strain pex11, active compounds read low 1.02 | locus YOR001W, strain rrp6, active compounds read low 0.934 | locus YOR061W, strain CKA2, active compounds read low 1.02 | locus YOR069W, strain VPS5, active compounds read low 1.01 | locus YOR070C, strain gyp1, active compounds read low 1.01 | locus YOR080W, strain dia2, active compounds read low 1.01 | locus YOR083W, strain WHI5 (second series), active compounds read low 0.978 | locus YOR083W, strain WHI5, active compounds read low 1.05 | locus YOR106W, strain vam3, active compounds read low 1.06 | locus YOR136W, strain idh2, active compounds read low 1.03 | locus YOR144C, strain elg1, active compounds read low 1.05 | locus YOR184W, strain ser1, active compounds read low 1.08 | locus YOR231W, strain MKK1, active compounds read low 1 | locus YOR265W, strain rbl2, active compounds read low 1.01 | locus YOR270C, strain vph1, active compounds read low 1.04 | locus YOR290C, strain snf2, active compounds read low 1.03 | locus YOR316C, strain cot1, active compounds read low 1.04 | locus YPL051W, strain arl3, active compounds read low 1.02 | locus YPL055C, strain LGE1, active compounds read low 1 | locus YPL078C, strain atp4, active compounds read low 0.991 | locus YPL106C, strain sse1, active compounds read low 1.04 | locus YPL240C, strain hsp82, active compounds read low 1 | locus YPL256C, strain CLN2, active compounds read low 0.992 | locus YPR119W, strain clb2, active compounds read low 1.03 | locus YPR141C, strain kar3, active compounds read low 1.01 | locus YPR163C, strain tif3, active compounds read low 1.02 | locus YPR167C, strain met16, active compounds read low 1.02 | strain wtn01, active compounds read low 1.06
